From PubChem BioAssay come the findings set out here.

Values without a mark were called inactive. For some of these results: Entries with a potency or affinity are not part of this list. Calls of active or inactive are those of the source. Unless noted, the rule behind the calls is not given here.

Test [1] in a line: antimalarial activity against Dd2 strain (AID 2302;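 active = growth inhibition above 50% at the single 2 µM test dose, taken to imply half-maximal potency below 2 µM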;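 note: 0% = DMSO untreated growth and 100% = chloroquine plus artemisinin killed control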). The note with it: P. falciparum Dd2 in RBCs, LDH growth readout, 72 h; at 2 µM; active compounds read high.
Test [2] can be described thus: HepG2 cytotoxicity, primary screen, cytotoxicity control for P. falciparum antimalarial project, cell-based, ATP luminescence (AID 2303;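 active = inhibition above 50%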;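 note: 0% = DMSO wells and 100% = digitonin-killed cells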). The conditions noted are these: HepG2 viability, 24-48 h, at 10 µM, active compounds read high.
The target of test [3] is L-lactate dehydrogenase (Plasmodium falciparum (isolate CDC / Honduras)) (UniProt Q27743). The test can be described thus: PfLDH activity inhibition – cell lysate, 3D7 strain, counter-screen for P. falciparum growth inhibition project (AID 2304).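 Note: 0% = vehicle and 100% = reference inhibitor.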 The note with it: P. falciparum 3D7 crude extract, LDH APAD/NBT absorbance; at 2 µM; active compounds read high.
L-lactate dehydrogenase (Plasmodium falciparum (isolate CDC / Honduras)), sequence (Q27743 whole entry, looked up): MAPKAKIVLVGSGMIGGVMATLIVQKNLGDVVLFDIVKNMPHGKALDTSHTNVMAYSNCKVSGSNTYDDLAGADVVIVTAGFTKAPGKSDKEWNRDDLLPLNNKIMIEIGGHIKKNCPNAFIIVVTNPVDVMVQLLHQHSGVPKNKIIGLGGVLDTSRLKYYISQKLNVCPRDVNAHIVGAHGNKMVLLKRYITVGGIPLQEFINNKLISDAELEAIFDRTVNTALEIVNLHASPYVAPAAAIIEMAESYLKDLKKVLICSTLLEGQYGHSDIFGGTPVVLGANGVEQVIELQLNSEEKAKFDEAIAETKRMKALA
Test [4] in a line: inhibition of 3D7 malaria parasite growth – strain 3D7 (AID 2306).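 Note: 0% = DMSO wells and 100% = chloroquine plus artemisinin control wells.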 The conditions noted are these: P. falciparum 3D7 erythrocytic growth, LDH absorbance, 72 h; at 2 µM; active compounds read high.
Test [5] addresses Calcium-dependent protein kinase 1 (Plasmodium falciparum (isolate 3D7)) (UniProt P62344). The test can be described thus: PfCDPK1 kinase inhibitors, biochemical, TCAMS library (AID 1159585; cut-off not given, nearly all actives have IC50 up to about 0.98 µM;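 note: inhibitors leave more ATP so luminescence rises with inhibition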). The note with it: recombinant PfCDPK1, Kinase-Glo ATP depletion luminescence.
Test [6] deals with Plasmodium falciparum protein kinase 6 (PK6, PF3D7_1337100) (UniProt Q8IDW1). The test can be described thus: PfPK6 kinase inhibitors, biochemical, TCAMS library (AID 1159586). The note with it: recombinant PfPK6, Kinase-Glo ATP depletion luminescence.
Plasmodium falciparum protein kinase 6 (PK6, PF3D7_1337100), sequence (Q8IDW1 1-305): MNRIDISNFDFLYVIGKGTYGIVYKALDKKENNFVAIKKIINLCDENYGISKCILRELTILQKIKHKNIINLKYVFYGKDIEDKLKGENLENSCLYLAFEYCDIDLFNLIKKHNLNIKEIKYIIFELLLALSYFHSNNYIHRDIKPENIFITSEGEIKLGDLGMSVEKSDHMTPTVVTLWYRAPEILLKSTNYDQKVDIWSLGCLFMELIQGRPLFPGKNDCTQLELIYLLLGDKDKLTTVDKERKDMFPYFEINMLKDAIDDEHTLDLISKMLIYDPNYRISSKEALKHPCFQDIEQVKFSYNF
For test [7], the target named is Protein kinase 7 (PK7), Plasmodium falciparum 3D7 (PF3D7_0213400) (UniProt Q7YTF7). The test can be described thus: inhibition of Plasmodium PK7 catalytic activity – biochemical, TCAMS antimalarial set, Kinase-Glo luminescence (AID 1159587). The conditions noted are these: recombinant PfPK7, Kinase-Glo ATP depletion luminescence. A general note: Kinase-Glo measures the ATP left after a reaction by luminescence.
Protein kinase 7 (PK7), Plasmodium falciparum 3D7 (PF3D7_0213400), sequence (Q7YTF7 1-343): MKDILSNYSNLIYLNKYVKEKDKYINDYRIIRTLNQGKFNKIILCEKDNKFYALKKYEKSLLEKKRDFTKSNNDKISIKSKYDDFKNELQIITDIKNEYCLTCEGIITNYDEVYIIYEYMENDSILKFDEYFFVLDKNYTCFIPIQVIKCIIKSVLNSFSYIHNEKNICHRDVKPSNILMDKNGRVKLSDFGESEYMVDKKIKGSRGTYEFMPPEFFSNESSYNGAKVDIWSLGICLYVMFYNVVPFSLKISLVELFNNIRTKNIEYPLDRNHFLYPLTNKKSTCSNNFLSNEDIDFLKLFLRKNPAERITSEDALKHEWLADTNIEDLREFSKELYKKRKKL

For test [8], the target named is Calcium-dependent protein kinase 4 (Plasmodium falciparum (isolate 3D7)) (UniProt Q8IBS5). The test can be described thus: PfCDPK4 kinase inhibitors, biochemical, TCAMS library (AID 1159588; cut-off not given, nearly all actives have IC50 up to about 0.91 µM). The conditions noted are these: recombinant PfCDPK4, Kinase-Glo ATP depletion luminescence.
Calcium-dependent protein kinase 4 (Plasmodium falciparum (isolate 3D7)), sequence (Q8IBS5 whole entry, looked up): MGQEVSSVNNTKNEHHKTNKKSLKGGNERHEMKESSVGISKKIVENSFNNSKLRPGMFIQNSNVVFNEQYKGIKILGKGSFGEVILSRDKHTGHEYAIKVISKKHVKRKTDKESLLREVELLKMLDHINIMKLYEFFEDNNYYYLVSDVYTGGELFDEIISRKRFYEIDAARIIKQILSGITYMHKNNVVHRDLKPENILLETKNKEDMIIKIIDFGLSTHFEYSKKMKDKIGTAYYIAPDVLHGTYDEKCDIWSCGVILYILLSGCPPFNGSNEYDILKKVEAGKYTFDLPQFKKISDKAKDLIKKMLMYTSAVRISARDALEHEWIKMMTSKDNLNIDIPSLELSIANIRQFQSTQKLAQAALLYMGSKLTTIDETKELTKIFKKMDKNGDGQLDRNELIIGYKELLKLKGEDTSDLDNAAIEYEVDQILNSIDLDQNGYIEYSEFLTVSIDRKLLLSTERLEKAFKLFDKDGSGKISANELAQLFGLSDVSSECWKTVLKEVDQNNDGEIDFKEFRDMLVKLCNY

Calcium-dependent protein kinase 1 (Plasmodium falciparum (isolate 3D7)), sequence (P62344 whole entry, looked up): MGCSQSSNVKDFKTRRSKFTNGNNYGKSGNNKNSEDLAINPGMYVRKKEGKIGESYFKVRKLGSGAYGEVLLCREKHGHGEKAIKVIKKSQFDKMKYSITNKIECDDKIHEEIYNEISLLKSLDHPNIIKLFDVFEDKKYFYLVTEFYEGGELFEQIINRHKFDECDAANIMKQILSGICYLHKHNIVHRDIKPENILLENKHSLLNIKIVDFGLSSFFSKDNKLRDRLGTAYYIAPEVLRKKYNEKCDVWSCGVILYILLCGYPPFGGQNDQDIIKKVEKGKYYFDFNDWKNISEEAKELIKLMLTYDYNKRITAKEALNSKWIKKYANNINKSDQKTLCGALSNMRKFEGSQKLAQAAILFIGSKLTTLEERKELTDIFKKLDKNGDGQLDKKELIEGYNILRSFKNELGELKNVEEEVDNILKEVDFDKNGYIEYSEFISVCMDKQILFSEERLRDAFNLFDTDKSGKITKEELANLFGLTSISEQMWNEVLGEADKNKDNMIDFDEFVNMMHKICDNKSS

As to `CN1CCC(N(Cc2ccc(-c3ccc(Cl)cc3)cc2)C(=O)Cn2c(CCc3cccc(F)c3F)cc(=O)c3ccccc32)CC1`, the growth inhibition in test [1] was 88% (active); in test [4], 97% (active). The values for the inhibition in test [2] and in test [3] were 93% (active) and -3%, respectively. The outcome in test [5], in test [6], in test [7] and in test [8] was inactive.
In the case of `COc1cccc(-c2ccc3c(-c4cccc(S(C)(=O)=O)c4)cnc(N)c3c2)c1`, the figures for the growth inhibition in test [1] and in test [4] were 21% and 96% (active), respectively. Further, the values for the inhibition in test [2] and in test [3] were 45% and -6%, respectively. Also, the outcome in test [5], in test [6], in test [7] and in test [8] was inactive.
On to `Cc1cc(N(C)C)nc(Nc2ccc(NC(=O)C(C)Oc3ccccc3)cc2)n1` (stereo not given), for which the values for the growth inhibition in test [1] and in test [4] were 30% and 98% (active), respectively. Moreover, the inhibition is 2% in test [2] and -1% in test [3]. Besides, the outcome in test [5], in test [6], in test [7] and in test [8] was inactive.
Turning to `Nc1nc(N)c2cc(NS(=O)(=O)c3ccc(-c4ccccc4)cc3)ccc2n1`, the figures for the growth inhibition in test [1] and in test [4] were 54% (active) and 102% (active), respectively. Also, the inhibition is 7% in test [2] and -3% in test [3]. Besides, the result in test [5], in test [6], in test [7] and in test [8] was inactive.
With `COc1cc(Cc2cnc(N)nc2N)cc(OC)c1OCCCCC(=O)O`, the values for the growth inhibition in test [1] and in test [4] were -1% and 88% (active), respectively. Also, the inhibition in test [2] and in test [3] was -4% each time. Moreover, the outcome in test [5], in test [6], in test [7] and in test [8] was inactive.
In the case of `O=C(Nc1ccc(N2CCN(Cc3cccc(F)c3)CC2)cc1)c1cccs1`, the values for the growth inhibition in test [1] and in test [4] were 92% (active) and 95% (active), respectively. The inhibition is -5% in test [2] and -1% in test [3]. Further, the outcome in test [5], in test [6], in test [7] and in test [8] was inactive.
For the compound `CC[C@H](C)CNC(=O)c1cncc(-c2ccc(CNCCCc3ccccc3)cc2)c1`, the growth inhibition in test [1] was 99% (active); in test [4], 101% (active). The inhibition was 19% in test [2] and -2% in test [3]. The result in test [5], in test [6], in test [7] and in test [8] was inactive.
Turning to `c1cn(-c2ccc(CNc3nccc(Nc4ccc(OCCN5CCOCC5)cc4)n3)cc2)cn1`, the growth inhibition is 3% in test [1] and 100% (active) in test [4]. The results for the inhibition in test [2] and in test [3] were 2% and -2%, respectively. Moreover, the result in test [5], in test [6], in test [7] and in test [8] was inactive.
For the compound `CCCCCCNc1cc(C)nc(/N=C(\N)Nc2cccc(C(F)(F)F)c2)n1`, the growth inhibition in test [1] and in test [4] was 100% (active) each time. For the same compound, the inhibition was 44% in test [2] and -2% in test [3]. Further, the outcome in test [5], in test [6], in test [7] and in test [8] was inactive.
Consider `CCOc1cc(CC)ccc1C1CCN(CCN2CCC(NC(=O)c3ccc(-c4ccc(C(C)=O)cc4)cc3)CC2)CC1`, for which the results for the growth inhibition in test [1] and in test [4] were 8% and 100% (active), respectively. In addition, the inhibition in test [2] was 25%; in test [3] it was -1%. Besides, the result in test [5], in test [6], in test [7] and in test [8] was inactive.
As for `Cc1ccc(-c2nc3cc(NC(=O)c4ccc([N+](=O)[O-])o4)ccc3o2)cc1Cl`, the growth inhibition was 97% (active) in test [1] and 102% (active) in test [4]. Moreover, the inhibition in test [2] is 24%; in test [3] it was -3%. The result in test [5], in test [6], in test [7] and in test [8] was inactive.
In the case of `Oc1cc2c(cc1CN1CCN(Cc3cccs3)CC1)CCC2`, the growth inhibition was 91% (active) in test [1] and 99% (active) in test [4]. Further, the inhibition in test [2] was 10%; in test [3], -7%. In addition, the result in test [5], in test [6], in test [7] and in test [8] was inactive.
Turning to `CCc1ccc(NC(=O)c2cccc(CN3CCCN(CC4CCCCC4)CC3)c2)cc1`, the growth inhibition in test [1] was 41%; in test [4], 85% (active). For the same compound, the inhibition in test [2] was 62% (active); in test [3], 4%. Moreover, the outcome in test [5], in test [6], in test [7] and in test [8] was inactive.
`Cc1cc(N(C)CCCN(C)C)nc(Nc2ccc(Cl)cc2)n1`: the growth inhibition in test [1] was 79% (active); in test [4], 101% (active). Moreover, the inhibition in test [2] was 7%; in test [3], 5%. For the same compound, the result in test [5], in test [6], in test [7] and in test [8] was inactive.
In the case of `CCN1CCN(c2ccc(Nc3ccnc4ccc(Br)cc34)cc2)CC1`, the growth inhibition is 86% (active) in test [1] and 98% (active) in test [4]. Besides, the figures for the inhibition in test [2] and in test [3] were 37% and 2%, respectively. For the same compound, the outcome in test [5], in test [6], in test [7] and in test [8] was inactive.
Take `Clc1ccc2c(NN=Cc3ccco3)ccnc2c1`: the growth inhibition in test [1] is 96% (active); in test [4], 100% (active). The inhibition is 3% in test [2] and -4% in test [3]. The result in test [5], in test [6], in test [7] and in test [8] was inactive.
Take `CN(C)CCCNCCS(=O)(=O)c1cccc(Nc2ccc(-c3cccc(N(C)C)c3)cn2)c1`: the growth inhibition in test [1] is -3%; in test [4] it was 98% (active). Also, the inhibition is 19% in test [2] and -2% in test [3]. Also, the result in test [5], in test [6], in test [7] and in test [8] was inactive.
With `O=C(N[C@@H](Cc1ccccc1)C(=O)NC1CCCc2ccccc21)c1ccc(O)c(-c2ccc(Cl)c(Cl)c2)c1` (stereo not given in full), the figures for the growth inhibition in test [1] and in test [4] were 99% (active) and 97% (active), respectively. In addition, the inhibition in test [2] is -3%; in test [3] it was -8%. Moreover, the result in test [5], in test [6], in test [7] and in test [8] was inactive.
As for `O=c1cc(NCCCNCc2cccc3c2OC(F)(F)O3)[nH]c2ccccc12`, the growth inhibition in test [1] was 15%; in test [4] it was 88% (active). Also, the inhibition is 4% in test [2] and 7% in test [3]. Moreover, the result in test [5], in test [6], in test [7] and in test [8] was inactive.
In the case of `CC(C)C[C@H](NC(=O)c1cc2ccccc2s1)C(=O)N[C@H]1CCN(Cc2ccc(OC3CCN(C)C3)c(Cl)c2)C1` (stereo not given in full), the growth inhibition in test [1] is 65% (active); in test [4] it was 97% (active). Moreover, the inhibition in test [2] is 68% (active); in test [3], 2%. In addition, the outcome in test [5], in test [6], in test [7] and in test [8] was inactive.

The term inhibition denotes the drop in the measured response relative to a control, in per cent.
